# From PubChem BioAssay (NCI)
# Compounds without any hit were thinned out: in the full panel of roughly 83,000, 20% have a hit.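 Percent growth is the endpoint: 0 to 100 indicates growth inhibition (40 means 60% inhibition), 0 means no net growth, and negative values indicate cell death.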 The source made the active and inactive calls.
# System: KM12 colon
# Assay: NCI-60 one-dose screen, 48 h (100 = growth as untreated, 0 = no growth, -100 = all killed)
# Settings: 10 µM unless noted
# Procedure: Growth inhibition of the KM12 human tumor cell line is measured as a screen for anti-cancer activity. Cells are grown in 96 well plates and exposed to the test compound for 48 hours. Compounds are tested at a single concentration, which is 10^-5 M for most compounds. The reported endpoint is percent growth (GI% or GIPRCNT), where numbers from 0 - 100% represent growth inhibition, and numbers from -100% - 0 represent cell death. For example, a value of 40 represents 60% growth inhibition. A value of 0 means no net growth occurred over the course of the experiment. A value of -40 indicates 40% of cells at the beginning of the experiment died by the end of the experiment. A value of -100 means all cells are dead at the end of the experiment.
# NCI-60 Human Tumor Cell Lines Screen was performed using the standard one-dose NCI protocol, which is described in more detail at https://dtp.cancer.gov/discovery_development/nci-60/default.htm.
# Compounds with GIPRCNT values below 10 were considered active. Activity score was based on GIPRCNT using the following formula: […]
# Score is 0 for GIPRCNT values of 100 or above, 50 for GIPRCNT values of 0, and 100 for GIPRCNT values of -100.
row,SMILES,growth
1,O=C(CN1C(=O)S/C(=C\c2ccccc2)C1=O)Nc1ccc(C(=O)/C=C/c2cc3ccccc3nc2Cl)cc1,87.7% (inactive)
2,CCn1c2ccc(/C=N/OCCCN(C)C)cc2c2cc(/C=N/OCCCN(C)C)ccc21,17.1% (inactive)
3,CN1CCN(Cc2ccc(NC(=O)c3cncc(C#Cc4cnc5ccc(NC6CCOCC6)nn45)c3)cc2C(F)(F)F)CC1,-42.1% (active)
4,Cc1cn(-c2cc(NC(=O)c3cncc(C#Cc4cnc5ccc(OCCCS(C)(=O)=O)nn45)c3)cc(C(F)(F)F)c2)cn1,-17.8% (active)
5,NC(=O)c1c(NC(=O)c2cccc(OC(F)(F)F)c2)sc2c1CCC(=O)C2,31.4% (inactive)
6,Nc1nc(-c2cccc([N+](=O)[O-])c2)c(N=Nc2ccccc2[N+](=O)[O-])s1,54.2% (inactive)
7,CC(=O)NC(C)(C)C(=O)N[C@@H](C)C(=O)NC(C)(C)C(=O)N[C@@H](C)C(=O)NC(C)(C)C(=O)N[C@@H](C)C(=O)N[C@@H](CCC(N)=O)C(=O)NC(C)(C)C(=O)N[C@H](C(=O)NC(C)(C)C(=O)NCC(=O)N[C@@H](CC(C)C)C(=O)NC(C)(C)C(=O)N1CCC[C@H]1C(=O)N[C@H](C(=O)NC(C)(C)C(=O)NC(C)(C)C(=O)N[C@@H](CCC(N)=O)C(=O)N[C@@H](CCC(N)=O)C(=O)N[C@H](CO)CC1CCCCC1)C(C)C)C(C)C,63.3% [5 µM] (inactive)
8,C=C1C(=O)O[C@@H]2/C=C(/C)C3=CC(=O)[C@@](C)(C[C@H](OC(=O)/C(C)=C\C)[C@@H]12)O3,28.2% (inactive)
9,O=C(O)c1ccc(-n2cc(CNc3ccc(F)cc3)c(-c3ccc(C(F)(F)F)cc3)n2)cc1,78.7% (inactive)
10,O=C(Nc1cc(Cl)cc(Cl)c1)Nc1nc2ccc([N+](=O)[O-])cc2s1,3.63% (active)
11,Cn1cc(-c2nnc(N)nc2-c2cn(C)c3ccc(F)cc23)c2cc(F)ccc21,90.8% (inactive)
12,O=C1Nc2ccc(Cl)cc2/C1=C/c1ccc(OCc2ccc(Br)cc2F)cc1,101% (inactive)
13,c1ccc(-c2c(-c3ccccc3)[n+](Cc3ccc4ccccc4c3)c(-c3ccccc3)n2Cc2ccc3ccccc3c2)cc1,-82.9% (active)
14,COc1cc2cc(Oc3ccc(NC(=O)c4cccc(C(F)(F)F)c4)cc3)c(C)nc2cc1OCCN(C)C,76.9% (inactive)
15,CN1CCN(c2nc(-c3csc(-c4ccncc4)n3)cc3ccccc23)CC1,62.6% (inactive)
16,O=C(/C=C1\C=CN(CCCCO)c2ccccc21)n1ccc2ccccc21,100% (inactive)
17,Cc1cc(C(=O)Nc2ccc(SC#N)cc2)c(C)o1,89% (inactive)
18,CC(C)C(=O)Nc1ccc(-c2nc(-c3cccc(O)c3)c(-c3ccnc(Br)c3)[nH]2)cc1,43.3% (inactive)
19,COc1cc(/C=N/Nc2ccnc3cc(Cl)ccc23)cc(OC)c1O,-53.8% (active)
20,Nc1nc(-c2cccc([N+](=O)[O-])c2)c(N=Nc2cccc(Cl)c2)s1,25.7% (inactive)

row,SMILES,growth
1,COc1ccc(S(=O)(=O)NCCCNc2nccc(-n3cnc4ccccc43)n2)cc1,84.1% (inactive)
2,O=C1c2cc(Br)ccc2-n2c1nc1cc(Br)ccc1c2=O,77.5% (inactive)
3,COC(=O)c1nc(-c2ccc(C)cc2)oc1S(=O)(=O)N1CCN(c2oc(-c3ccccc3)nc2C#N)CC1,101% (inactive)
4,CC(C)SC1=NC(=C(C(=N1)NC2=ClC=CC=C2)C#N)C3=CC=CC=C3,79.3% (inactive)
5,O=C(NCCCNc1cc(-c2cn(-c3ccccc3)nc2-c2cccc(O)c2)ccn1)Nc1ccc(F)cc1,2.62% (active)
6,COc1cnc2c(c1)C(=O)c1c-2n(CCCNCC2CC2)c(=O)c2cc(F)ccc12,-8.57% (active)
7,CCOC(=O)c1c(NCC(=O)Nc2ccc(Br)cc2)sc2c1CCCC2,70.2% (inactive)
8,O=C(/C=C1\C=CN(CCCCF)c2ccccc21)n1ccc2ccccc21,112% (inactive)
9,COCCOc1ccc(-c2csc(NC(C)=O)n2)cc1NS(=O)(=O)c1cccc2c(N(C)C)cccc12,97.1% (inactive)
10,N#Cc1c(NC(=O)c2ccc(F)c(Cl)c2)sc2c1CCC(=O)C2,4.23% (active)
11,CCOc1c(C#N)c(Nc2ccc(S(N)(=O)=O)cc2)c(C#N)c2nnc(C)n12,103% (inactive)
12,COc1cc2oc(-c3cccc(NC(=O)c4cc(NC(=O)[C@H](C)NC(=O)OC(C)(C)C)ccc4C)c3)cc(=O)c2c(OC)c1OC,71.1% (inactive)
13,CCCC(=O)NC(c1cccnc1)c1cc(Cl)c2cccnc2c1O (stereo not given),30.7% (inactive)
14,CCOC(=O)c1c(NC(=O)c2ccc(C(C)(C)C)cc2)sc2cc(OCCN3CCCCC3)ccc12,51.1% (inactive)
15,C#CCOc1ccc(C(Nc2cc(Cl)ccc2Cl)c2nnnn2C2CCCCC2)cc1 (stereo not given),92% (inactive)
16,C[C@H]1[C@H](C)CC[C@]2(COC(=O)c3cccnc3)CC[C@]3(C)C(=CC[C@@H]4[C@@]5(C)CCCNC(C)(C)[C@@H]5CC[C@]43C)[C@H]12,68.9% (inactive)
17,O=c1cc(-c2ccccc2)nc2sc(-c3c[nH]c4ccc(F)cc34)nn12,84.2% (inactive)
18,CCCCCCNC(=O)Oc1ccc(/C(=C(/C)c2ccc(Cl)cc2)c2ccc(OCCN3CCCC3)cc2)cc1,29.7% (inactive)
19,CC1(C)CC[C@]2(C(=O)N3CCCNCC3)CC[C@]3(C)C(=CC[C@@H]4[C@@]5(C)CCC(=O)C(C)(C)[C@@H]5CC[C@]43C)[C@H]2C1,105% (inactive)
20,COc1ccc2oc3c4[nH]c5ccccc5c4c4c(c3c2c1)C(=O)N(O)C4=O,101% (inactive)
